Sampled rows, rich in hits. Any-hit rate of the full collection: about 19%.
CHX counter: counter-screen hit for Shiga toxin inhibitors, cycloheximide; cell reporter, cycloheximide protein synthesis inhibition counterscreen; max response, %; hit rate 12% among 300,000; AID 2314; in the data active = max response mostly above about 13%, no sharp cut-off; inactive = mostly below about 14%; also: read at 38.3 µM for the half of the compounds with a filed dose; 0% is about no effect
Pf growth 48h: P. falciparum growth inhibition at 48 hours (one generation) | AID 504832 | hit rate 5.9% among 310,000 | Potency, µM (top dose mostly 28.7 µM), for the others: top-dose activity change, negative = inhibition, usual class: inhibitors | P. falciparum luciferase growth in erythrocytes, 48 h; also: potency is read from the fitted curve at half-maximal effect; % is scaled to controls: 0 for no effect and ±100 for the full control effect
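Compounds are pin-transferred into medium, infected erythrocytes (2% hematocrit, 0.1% parasitemia final) are added, and plates sit one parasite generation at 37 C in 5% CO2. Detection reagent is then added and luminescence measured.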
AMA1 RON2 block: AMA1-RON2 (P. falciparum) interaction inhibition. AlphaScreen AMA1-biotinylated RON2 peptide binding. Potency, µM (series often up to 58.2 µM), for inactives: at the highest dose activity change, negative = inhibition, actives largely listed as inhibitors. hit rate 0.2% among 360,000;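 also: potency is read from the fitted curve at half-maximal effect; 0% = vehicle wells and -100% = peptide control; nearly all actives have a fitted effect of over 45% in size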
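AMA1 (3D7) with his tag at 25 nM final met compounds first, then biotinylated RON2 peptide at 25 nM; detection used donor plus acceptor beads, 10 µg/mL apiece, read by AlphaScreen after 30 min at room temperature.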
SARS PLpro yeast: SARS-CoV PLP inhibition in yeast. hit rate 0.19% among 330,000. S. cerevisiae expressing SARS-CoV PLpro, growth rescue. AID 485353. Potency, µM (titrated, usually from 32.9 µM), without a hit: top-dose activity, positive = growth rescue, usual class: activators; calls by dose curve; also: potency is read from the fitted curve at half-maximal effect; 0% is about no effect; nearly all actives have a fitted effect of over 55% in size
Pf growth 96h: P. falciparum growth inhibition at 96 hours. P. falciparum luciferase reporter growth, 96 h. Potency, µM (highest dose often 28.7 µM), for inactives: at the top dose activity change, negative = inhibition, most hits filed as inhibitors. hit rate 6.9% among 320,000. AID 504834; also: potency is read from the fitted curve at half-maximal effect; % is scaled to controls: 0 for no effect and ±100 for the full control effect
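Luminescence readout: decreased luciferase signal marks inhibited growth of reporter-expressing P. falciparum in infected red cells (2% hematocrit, 0.05% parasitemia final), exposed to compound two generations (96 h, 37 C, 5% CO2).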
Shiga inhibitor: Shiga toxin inhibition; Vero cells, Shiga toxin protein synthesis inhibition reporter; inhibition, % at 38.7 µM; hit rate 9.2% among 290,000; AID 2315; in the data active = inhibition mostly above about 28%, no sharp cut-off; inactive = mostly below about 43%; also: 0% is about no effect
* marks the source's active call; other numbers are inactive results; ? = inconclusive; / = no result shown; [ ] = dose if it differs, or a comment. Unless noted, calls follow the shape of the dose curve; as a rule, active = well fitted curve in the direction sought with a large enough effect; inconclusive = small, poorly fitted or top-dose-only effect, or another doubt; inactive = no such curve, though single readings can be large; an effect the other way counts as inactive or inconclusive.

SMILES | CHX counter | Pf growth 48h | AMA1 RON2 block | SARS PLpro yeast | Pf growth 96h | Shiga inhibitor
CC1CCc2cc(F)ccc2N1C(=O)c1ccc2c(c1)OCO2 (configuration not stated) | -2 | -16% | -15% | 3% | / | -10
Cc1nnc(SCc2ccc(C(=O)O)cc2)s1 | -6 | / | -3% | -2%[6.58 µM] | / | -7
CC1CCC/C(=C\Nc2ccc(C(=O)O)c(O)c2)C1=O (configuration not stated) | 38* | 98% | -9% | 1% | 100% | 82*
CC1(C)Cn2c(nnc2-c2cccc(O)c2)S1 | 24* | 44% | 33% | -1% | 12µM* | 66*
CCn1c2ccc(Cl)cc2c2nc3ccccc3nc21 | -3 | 0% | 55% | 1% | 6% | -13
CN[C@H](C)C(=O)NC[C@H]1O[C@@H](n2cnc3c(N)ncnc32)[C@H](O)[C@@H]1O | / | / | 12% | 22% | / | /
CN(C)c1nc(NC(C)(C)C)nc(NC(C)(C)C)n1 | -5 | 15µM* | 11% | 2% | 33% | 11
Oc1ccccc1N1CCN(c2ccc3ccccc3n2)CC1 | 42* | -45% | -18% | -8% | -68% | 102*
CCOc1ccc(/C=C2/Sc3ccc(C(=O)N4CCOCC4)cc3N(C)C2=O)cc1OC | 9 | 9.3µM* | -4% | 2% | 9% | -2
COc1ccc(-c2cc(C(=O)N3CCCCCC3)c3ccccc3n2)cc1 | / | 9.3µM* | 1% | 6% | 3.3µM* | /
COc1ccccc1N1CCN(Cc2cc(=O)oc3cc(C)ccc23)CC1 | / | / | 9% | / | / | /
CCOC(=O)N1C(COCc2ccccc2)C=CCS1(=O)=O (configuration not stated) | 78* | / | / | / | / | 181*
CCOC(=O)CSc1nc2ccc(N3CCOCC3)cc2c(=O)n1Cc1ccc2c(c1)OCO2 | 13 | 12µM* | / | -2% | / | 25
Cc1cccc(N(CC(=O)Nc2cccnc2)S(C)(=O)=O)c1 | -2 | 96% | 0% | -3% | 48% | -2
CCC(=O)NC(=S)NNC(=O)c1ccc(O)cc1 | 23* | 13% | 85% | 1% | -23% | 24
CCN(CC)C(=O)c1cc2c(=O)oc3ccccc3c2s1 | 27* | 19% | 11% | -8% | 6% | 34*
CCOc1ccccc1N(CC(=O)NCCSc1ccccc1)S(C)(=O)=O | 1 | -12% | -12% | 0% | 478% | -13
Clc1ccccc1CN1CCN(c2ncccn2)CC1 | 10 | -4% | ? | -1% | ? | 9
O=C1CCCN=C(Nc2ccc(F)c(Cl)c2)S1 | 12 | 9% | -19% | -1% | -9% | 54*
O=C(COC(=O)c1ccc(OC(F)F)cc1)NCC1CCCO1 (configuration not stated) | / | / | -8% | / | / | /
Cc1ccc(CN2CCNC(=O)C2CC(=O)N(C)C2CCCCC2)cc1 (configuration not stated) | -5 | ? | -9% | -6% | -5% | -5
O=C1N(c2ccccc2)C[C@@H]2C[C@@H](c3cc4ccccc4o3)N3CCC[C@@]123 | 9 | -15% | 5% | 0% | 13µM* | 1
N#C/C(=C\c1cc(Cl)cc(Cl)c1O)C(=O)NC1CCCCC1 | 1 | ? | 0% | -12% | ? | 16
CC(C)c1ccc(N(CC(=O)NC2CCCCC2)C(=O)CCC(=O)Nc2ccccn2)cc1 | -3 | ? | 15% | -1% | 25% | 22
CN(C(=O)c1ccc(NC(=O)Cc2cccc(NC(=O)C3CCCN(C(=O)C4CCCC4)C3)c2)cc1)C1CCCC1 (configuration not stated) | / | 12µM* | -4% | 1% | 3.7µM* | /
SMILES | CHX counter | Pf growth 48h | AMA1 RON2 block | SARS PLpro yeast | Pf growth 96h | Shiga inhibitor
Clc1cccc(CN2CCN(c3ncccn3)CC2)c1Cl | -2 | 19% | -22% | -4% | 13µM* | 14
CSCc1c(C(=O)Nc2ccc(N3CCOCC3)cc2)oc2ccccc12 | 8 | / | -21% | 11% | -11% | -8
CCOC(=O)c1cc2c(=O)n3ccccc3nc2n(CCOC)c1=NC(=O)c1c(-c2c(F)cccc2Cl)noc1C | 1 | ? | -3% | -1% | 5.9µM* | -1
COc1ccc2cc3cc(C(=O)N(C)C4CCCCC4)oc3nc2c1 | 30* | -7% | 4% | 1% | ? | 77*
CCN(CC)P(=O)(Nc1ccccc1Br)c1ccc(N(C)C)cc1NC(=O)c1ccco1 (configuration not stated) | 12 | ? | 62% | 1% | 9.3µM* | 19
CCOC(=O)c1ccc(Nc2sc(C(=O)c3cccc([N+](=O)[O-])c3)c(N)c2C#N)cc1 | -2 | 40% | 6% | 2% | 31% | 3
O=C(NCc1ccccc1)C1=C[C@H](c2csc3ccccc23)C[C@H](OCc2ccc(CO)cc2)O1 | -4 | 9.3µM* | -1% | 2% | 13µM* | -1
CCCn1c(C)nc2c(c1=O)c1nc3ccccc3nc1n2CCC1=CCCCC1 | -3 | ? | 1% | 5% | ? | 2
O=C(CCn1c(=O)c2ccccc2n(CC(=O)NCCC2=CCCCC2)c1=O)NCc1ccco1 | -2 | -25% | 3% | -3% | 0% | 7
Nc1nnc(-c2ccc(Cl)cc2)o1 | 7 | ? | 1% | 2% | 56% | 36
O=C(CSc1nc2ccc(Cl)cc2[nH]1)NCCc1ccc(Cl)cc1 | 37* | -2% | -10%[11.6 µM] | 4% | 10% | -13
Cc1ccc(-c2ccc(C3C4C=CCCC4(C)C(=O)N3Cc3ccccc3)c(F)c2)cc1 (configuration not stated) | 8 | / | / | / | / | 13
O=C(Cn1cnc2ccccc2c1=O)Nc1ccc2c(c1)OCCO2 | 46* | 99% | -3% | -2% | -13% | 90*
CCOc1cc([N+](=O)[O-])c2nc(N)sc2c1 | 10 | 20% | -6% | -5% | 17% | 5
Cc1cccc(N(CC(=O)N2CCCC2)S(C)(=O)=O)c1 | 4 | -13% | -13% | 4% | ? | /
O=C(Nc1ccc2c(c1)OCO2)c1cc2nc(C3CC3)cc(C(F)(F)F)n2n1 | 12* | 11% | 13% | 3% | 0.042µM* | 11
O=C(CC1C[C@H](C(=O)N2CCOCC2)[C@@]2(CCC3CCCC3)c3[nH]c4ccccc4c3CCN2C1=O)NCCC1=CCCCC1 (some centres not stated) | / | / | 5% | 1% | / | /
CNCCCOc1ccc(C(C)(C)c2ccccc2)cc1 | 19 | / | / | -13% | 9.3µM* | 11
CC1(c2ccc([N+](=O)[O-])cc2)CC(C)(C)N(C(=O)c2ccccc2)c2ccccc21 (configuration not stated) | 7 | -15% | / | 4% | ? | 11
Cc1c(C(=O)N2CCC(C(N)=O)CC2)oc2ccc(Br)cc12 | / | 4% | 4% | 5% | 69% | /
COc1ccc(C(=O)Nc2ccc(C)c(S(=O)(=O)N3CCCCCC3)c2)cc1 | 9 | ? | -5% | -4% | 0% | 28
Cc1ccc(S(=O)(=O)Nc2c(C)n(C)n(-c3ccccc3)c2=O)cc1C(=O)OC(C)C(=O)N(C)c1ccccc1 (configuration not stated) | -3 | -22% | -6% | 4% | 15µM* | -3
CSC1=NCCN1C(=O)Cc1ccc(-c2ccccc2)cc1 | 20 | 26% | -20% | 0% | 55% | 42*
Nn1c(SCc2ccccc2)nc2ccccc21 | 69* | 44% | 6% | 4% | 83% | 69*
C#CC1(N2CCCCC2)CCCCC1 | / | / | -3% | / | / | /

Screening data deposited in PubChem BioAssay by National Center for Advancing Translational Sciences (NCATS).
